# Measured values taken from the supplement of paper PMC6089552.
# In all, about 3,200 compounds went through this assay and about 300 (9.4%) showed activity. Only a selection was taken, and actives are over-represented in it overall.
# Test system: A673/TR/shEF
# Assay: cell viability (LOESS-normalised, relative to median of negative controls) (log2 ratio); higher = more viable cells (less compound effect), active = hit call of the paper (over 3 MAD below the median)
# Settings: treatment time: 72 h
# Method in brief: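 A673/TR/shEF Ewing sarcoma cells (1,500 per well, 384-well plates) were grown with or without doxycycline to induce EWS-FLI1 shRNA knockdown, starting 24 h before compounds. Library compounds at two or more concentrations, with DMSO controls, were added for three days. Cell viability was read by CellTiter-Glo luminescence on an Envision reader, then LOESS-corrected per plate, divided by the median of negative controls and log2-transformed. Hits were wells at least three median absolute deviations from the median of all screened wells.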
# [1] = 0.25 µM, library screen: screen1, EWS-FLI1 expression: high (no doxycycline)
# [2] = 0.25 µM, library screen: screen1, EWS-FLI1 expression: low (doxycycline-induced shRNA knockdown)
# [3] = 2.5 µM, library screen: screen1, EWS-FLI1 expression: high (no doxycycline)
# [4] = 2.5 µM, library screen: screen1, EWS-FLI1 expression: low (doxycycline-induced shRNA knockdown)
structure (smiles),measurement,setting,value
CC(C)=CCCC(C)(O)C1CC=C(C)CC1 (stereo unspecified),cell viability (log2),[1],0.0431 (inactive)
same,cell viability (log2),[2],-0.0174 (inactive)
same,cell viability (log2),[3],0.0996 (inactive)
same,cell viability (log2),[4],0.0501 (inactive)
Nn1c(SCC(=O)c2ccc(Cl)cc2)nc2ccccc2c1=O,cell viability (log2),[1],0.102 (inactive)
same,cell viability (log2),[2],0.0418 (inactive)
same,cell viability (log2),[3],0.24 (inactive)
same,cell viability (log2),[4],0.000811 (inactive)
CC(=O)Nc1cccc(O)c1,cell viability (log2),[1],0.142 (inactive)
same,cell viability (log2),[2],0.0568 (inactive)
same,cell viability (log2),[3],0.211 (inactive)
same,cell viability (log2),[4],-0.0215 (inactive)
Cc1ccc(NC(=O)c2cccc(N(C)C)c2)cc1NC(=O)c1ccc(O)cc1,cell viability (log2),"0.025 µM, library screen: screen1, EWS-FLI1 expression: high (no doxycycline)",0.191 (inactive)
same,cell viability (log2),"0.025 µM, library screen: screen1, EWS-FLI1 expression: low (doxycycline-induced shRNA knockdown)",-0.0357 (inactive)
same,cell viability (log2),[1],0.277
same,cell viability (log2),[2],0.139 (inactive)
same,cell viability (log2),[3],-0.147 (active)
same,cell viability (log2),[4],0.168 (inactive)
same,cell viability (log2),"25 µM, library screen: screen1, EWS-FLI1 expression: high (no doxycycline)",-0.322 (active)
same,cell viability (log2),"25 µM, library screen: screen1, EWS-FLI1 expression: low (doxycycline-induced shRNA knockdown)",0.196 (inactive)
COC(=O)c1c(C)cc(OC(=O)c2c(C)cc(O)c(CO)c2O)c(C)c1O,cell viability (log2),[1],0.129 (inactive)
same,cell viability (log2),[2],0.0318 (inactive)
same,cell viability (log2),[3],0.139 (inactive)
same,cell viability (log2),[4],0.0883 (inactive)
C[C@]12CC[C@@H](O)C[C@H]1CC[C@@H]1[C@@H]2C(=O)C[C@@]2(C)[C@H]1CC[C@]2(O)C(=O)CO,cell viability (log2),[1],0.162 (inactive)
same,cell viability (log2),[2],0.116 (inactive)
same,cell viability (log2),[3],0.185 (inactive)
same,cell viability (log2),[4],0.0107 (inactive)
Cc1nc(-c2ccc(NC(=O)c3ccccc3)cc2)cs1,cell viability (log2),[1],0.118 (inactive)
same,cell viability (log2),[2],0.115 (inactive)
same,cell viability (log2),[3],0.0995 (inactive)
same,cell viability (log2),[4],0.089 (inactive)
CC1(C)C(=O)C=C[C@]2(C)C3CC[C@@]4(C)[C@H](c5ccoc5)OC(=O)[C@H]5O[C@]54[C@]3(C)C(=O)C[C@@H]12 (stereo partly specified),cell viability (log2),[1],0.0539 (inactive)
same,cell viability (log2),[2],0.0813 (inactive)
same,cell viability (log2),[3],0.0765 (inactive)
same,cell viability (log2),[4],0.119 (inactive)
Cc1cc(=O)oc2c(O)c(O)ccc12,cell viability (log2),[1],-0.0965 (active)
same,cell viability (log2),[2],-0.0218 (inactive)
same,cell viability (log2),[3],0.0459 (inactive)
same,cell viability (log2),[4],0.107 (inactive)
Cc1cc(=O)oc2cc(O)c(O)cc12,cell viability (log2),[1],-0.0238 (inactive)
same,cell viability (log2),[2],0.0536 (inactive)
same,cell viability (log2),[3],0.00784 (inactive)
same,cell viability (log2),[4],0.0751 (inactive)
Cc1cc(=O)oc2cc(O)ccc12,cell viability (log2),[1],0.129 (inactive)
same,cell viability (log2),[2],0.0733 (inactive)
same,cell viability (log2),[3],0.103 (inactive)
same,cell viability (log2),[4],-0.0344 (inactive)
N#CC1=C(N)Oc2cc(N)ccc2C1c1ccc(OCc2ccccc2)cc1 (stereo unspecified),cell viability (log2),[1],0.04 (inactive)
same,cell viability (log2),[2],0.0479 (inactive)
same,cell viability (log2),[3],0.099 (inactive)
same,cell viability (log2),[4],0.204 (inactive)
CC(C)C[C@H](N)CSSC[C@@H](N)CC(C)C,cell viability (log2),"0.25 µM, library screen: screen2, EWS-FLI1 expression: high (no doxycycline)",0.107 (inactive)
same,cell viability (log2),"0.25 µM, library screen: screen2, EWS-FLI1 expression: low (doxycycline-induced shRNA knockdown)",0.1 (inactive)
same,cell viability (log2),"2.5 µM, library screen: screen2, EWS-FLI1 expression: high (no doxycycline)",0.104 (inactive)
same,cell viability (log2),"2.5 µM, library screen: screen2, EWS-FLI1 expression: low (doxycycline-induced shRNA knockdown)",0.0902 (inactive)
